Compound activity as filed in PubChem BioAssay.
Shown are actives, neighbours in structure and some others; about 21% of the full set was active somewhere.
Pf growth 96h: P. falciparum growth inhibition at 96 hour, primary screen for plastid delayed-death inhibitors. P. falciparum luciferase reporter growth, 96 h. Potency, µM (top dose mostly 28.7 µM), hits mostly inhibitors. 320,000 compounds, 6.9% hits
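Infected RBCs, 2% Hct / 0.05% parasitemia final; luciferase-reporter P. falciparum; cpd 96 h, 37 C, 5% CO2; luciferase detection reagent; luminescence.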
CHX counter: affects cycloheximide protein synthesis inhibition readout, counter-screen | 300,000 compounds, 12% hits | max response, % | cell reporter, cycloheximide protein synthesis inhibition counterscreen; in the data active = max response mostly above about 13%, no sharp cut-off; inactive = mostly below about 14%; note: read at 38.3 µM for the half of the compounds with a filed dose
NS1 inh: influenza NS1 inhibition; Potency, µM (series often up to 46.1 µM); 270,000 compounds, 0.4% hits; calls by dose curve; note: actives are rising curves; nearly all actives have a fitted effect of over 50% in size
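Growth recovery, yeast-based: influenza A NS1 expressed in S. cerevisiae causes slow growth, and suppressors are detected by OD600. The parent strain without NS1 is used as positive control.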
Giardia FBPA inh: Giardia lamblia aldolase inhibition | A8B2U2 | purified Giardia FBPA | Potency, µM (doses to about 59.6 µM), most hits filed as inhibitors | 290,000 compounds, 0.71% hits | AID 2451; note: nearly all actives have a fitted effect of over 55% in size
Target sequence (A8B2U2 whole entry, looked up): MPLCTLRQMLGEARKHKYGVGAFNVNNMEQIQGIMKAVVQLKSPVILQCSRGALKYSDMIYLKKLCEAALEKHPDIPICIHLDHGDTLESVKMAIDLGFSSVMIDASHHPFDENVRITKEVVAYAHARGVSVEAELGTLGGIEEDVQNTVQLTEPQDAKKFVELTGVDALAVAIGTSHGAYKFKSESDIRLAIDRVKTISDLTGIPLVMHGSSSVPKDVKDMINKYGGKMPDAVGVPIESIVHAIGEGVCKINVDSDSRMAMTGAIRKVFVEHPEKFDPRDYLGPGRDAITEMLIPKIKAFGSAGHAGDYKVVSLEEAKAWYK
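40 nM FBPA preincubated 10 min at RT with compound (up to 57.5 uM final), then substrate plus GAPDH/TPI/NAD/arsenate coupling and diaphorase/resazurin added. Fluorescence read after 20 min at RT, 525/598 nm.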
Shiga toxin inh: inhibitors of Shiga toxin in Vero cells; Vero cells, Shiga toxin protein synthesis inhibition reporter; inhibition, % at 38.7 µM; 290,000 compounds, 9.2% hits; AID 2315; in the data active = inhibition mostly above about 28%, no sharp cut-off; inactive = mostly below about 43%
Pf growth 48h: inhibits P. falciparum growth in the first generation, 48 h; P. falciparum luciferase growth in erythrocytes, 48 h; Potency, µM (doses to about 28.7 µM), actives largely listed as inhibitors; 310,000 compounds, 5.9% hits
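Luminescence readout; reporter = integrated firefly luciferase in P. falciparum. RBC culture at 2% hematocrit, 0.1% parasitemia final, 37 C/5% CO2; decreased signal taken as growth inhibition.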
Numbers stand for hits; ! = a repeat was not active; [ ] = another dose, or the depositor's remark. Unless noted, calls come from the whole dose curve; as a rule, active = well fitted curve in the direction sought with a large enough effect; inconclusive = small, poorly fitted or top-dose-only effect, or another doubt; inactive = no such curve, though single readings can be large; an effect the other way counts as inactive or inconclusive.

Results for CC(=O)c1ccc(NC(=O)c2ccc3c(=O)n4c(nc3c2)CCCCC4)cc1 ?
Pf growth 96h: inactive; CHX counter: inactive; NS1 inh: inactive; Shiga toxin inh: inactive; Pf growth 48h: inconclusive

Results for CCCSC1=C(C#N)C(c2ccccc2OCC)CC(=O)N1 (stereo not given) ?
Pf growth 96h: 5.2µM; CHX counter: inactive; NS1 inh: inactive; Giardia FBPA inh: inactive; Shiga toxin inh: inactive; Pf growth 48h: inconclusive

Results for COc1cc(NC(=O)C(C)C)ccc1NC(=O)c1ccco1 ?
Pf growth 96h: inactive; CHX counter: 58; NS1 inh: inactive; Giardia FBPA inh: inactive; Shiga toxin inh: inactive; Pf growth 48h: inactive

What do the screens show for `CC12CN(C(=O)c3ccc([N+](=O)[O-])cc3)CC(C)(CN(C(=O)c3ccc([N+](=O)[O-])cc3)C1)C2=O`?
Pf growth 96h: inactive; CHX counter: inactive; NS1 inh: inactive; Giardia FBPA inh: inactive; Shiga toxin inh: inactive; Pf growth 48h: inactive

How did CCOc1ccccc1NC(=O)c1cc(-c2cc(OC)c(OC)c(OC)c2)nc2ccccc12 do in these assays?
Pf growth 96h: inconclusive; CHX counter: inactive; NS1 inh: inconclusive; Giardia FBPA inh: inactive; Shiga toxin inh: inactive; Pf growth 48h: inconclusive

Results for CCN(CC)C(=O)N[C@@H]1C[C@H]2c3cccc4[nH]cc(c34)C[C@@H]2N(C)C1 ?
Giardia FBPA inh: inactive

Results for O=C(NCc1cccs1)c1cccc(S(=O)(=O)N2CCCCC2)c1 ?
CHX counter: inactive; NS1 inh: inactive; Giardia FBPA inh: inactive; Shiga toxin inh: inactive; Pf growth 48h: inactive

What do the screens show for `COCCOC(=O)C1=C(N)Oc2c(oc(CO)cc2=O)C1c1c(F)cccc1Cl` (stereo not given)?
Pf growth 96h: 4.65µM; CHX counter: inactive; NS1 inh: inactive; Giardia FBPA inh: inactive; Shiga toxin inh: inactive

Results for N#CCn1cnc2c(oc3ccccc32)c1=O ?
Pf growth 96h: inactive; CHX counter: 13; NS1 inh: inactive; Giardia FBPA inh: inactive; Shiga toxin inh: inactive; Pf growth 48h: inactive

How did CCC(C)(C)NC(=O)C(Sc1ccccc1)c1ccccc1 (stereo not given) do in these assays?
Pf growth 96h: 10.4µM; CHX counter: inactive; NS1 inh: inactive; Giardia FBPA inh: inactive; Shiga toxin inh: inactive; Pf growth 48h: inconclusive

Results for C=CC(C)(C)c1[nH]c2ccccc2c1C1=C(O)C(=O)C(c2c[nH]c3c(CC=C(C)C)cccc23)=C(O)C1=O ?
Giardia FBPA inh: inactive

What do the screens show for `CCOC(=O)COc1ccccc1C1Nc2ccccc2C(=O)N1c1cccc(Cl)c1` (stereo not given)?
Pf growth 96h: inactive; CHX counter: 36.4; NS1 inh: inactive; Giardia FBPA inh: inactive; Shiga toxin inh: 66.2; Pf growth 48h: inconclusive

Results for CCn1nc(C)c(CNC(=O)CCc2nnc(Cc3c[nH]c4ccccc34)o2)c1C ?
Pf growth 96h: inactive; CHX counter: inactive; NS1 inh: inactive; Giardia FBPA inh: inactive; Shiga toxin inh: inactive; Pf growth 48h: inconclusive

How did COc1ccccc1-n1cnc2cc(C(=O)NC3CCCC3)ccc21 do in these assays?
Pf growth 96h: inconclusive; CHX counter: inactive; NS1 inh: inactive; Giardia FBPA inh: inactive; Shiga toxin inh: 19; Pf growth 48h: inconclusive

What do the screens show for `COc1ccc(NC(=O)C2CC(=O)OC2(C)C)cc1` (stereo not given)?
Pf growth 96h: inactive; CHX counter: inactive; NS1 inh: inactive; Giardia FBPA inh: inactive; Shiga toxin inh: inactive; Pf growth 48h: inactive

What do the screens show for `Cc1cccc(-c2cccc(NC(=O)C3CCCN(C(=O)c4csc(C)n4)C3)c2)c1` (stereo not given)?
Pf growth 96h: inconclusive; CHX counter: 16.9; NS1 inh: inactive; Giardia FBPA inh: inactive; Shiga toxin inh: 45.8; Pf growth 48h: inconclusive

Results for COc1cc(OC)c2c(-c3cccc(-c4ccc(O)cc4)c3)cc(=O)oc2c1 ?
CHX counter: inactive; Giardia FBPA inh: inactive; Shiga toxin inh: inactive

Results for COc1ccc2c(=O)c(C)c(-c3ccccc3)oc2c1CN(C)C ?
Pf growth 96h: inconclusive; Pf growth 48h: inactive

Results for O=c1c(-c2ccccc2)nc2cnc(Oc3cccc(Cl)c3)nc2n1C[C@H]1CCCO1 ?
Giardia FBPA inh: inactive

Results for Cc1nc2cc(-c3cccc(Cl)c3)nn2c(N2CCN(C(=O)c3ccco3)CC2)c1C ?
Pf growth 96h: inactive; CHX counter: 28; NS1 inh: inactive; Giardia FBPA inh: inactive; Shiga toxin inh: 102; Pf growth 48h: inactive

What do the screens show for `CCN1CCc2c(sc(NC(=O)COc3ccccc3)c2C(=O)OC)C1`?
Pf growth 96h: inactive; CHX counter: inactive; NS1 inh: inactive; Giardia FBPA inh: inactive; Shiga toxin inh: inactive; Pf growth 48h: 15µM

How did CCn1c(C)nc2cc(C(=O)NNC(=O)c3ccc(Cl)nc3)ccc21 do in these assays?
Pf growth 96h: inactive; CHX counter: inactive; Giardia FBPA inh: inactive; Shiga toxin inh: inactive; Pf growth 48h: inactive

What do the screens show for `COc1ccc2sc3ccccc3c(=O)c2c1`?
Pf growth 96h: inactive; CHX counter: 43.9; NS1 inh: inactive; Giardia FBPA inh: inactive; Shiga toxin inh: 80.5; Pf growth 48h: inactive

Results for CCOC(=O)C1CCCN(Cc2ccc(O)c(OC)c2)C1 (stereo not given) ?
Pf growth 96h: inactive; CHX counter: inactive; NS1 inh: inactive; Giardia FBPA inh: inactive; Shiga toxin inh: inactive; Pf growth 48h: inactive

How did COc1ccccc1N(Cc1ccccc1)S(=O)(=O)c1cccc(C(=O)O)c1 do in these assays?
Pf growth 96h: inactive; CHX counter: inactive; NS1 inh: inconclusive; Giardia FBPA inh: inconclusive; Shiga toxin inh: inactive; Pf growth 48h: inactive

Results for COc1ccc(NC2=Nc3cccc4cccc2c34)cc1 ?
Pf growth 96h: inactive; CHX counter: 24.9; NS1 inh: inactive; Giardia FBPA inh: inactive; Shiga toxin inh: inactive; Pf growth 48h: inconclusive

What do the screens show for `NNc1nc2cc3c(cc2s1)OCCO3`?
Pf growth 96h: inactive; CHX counter: 31.9; NS1 inh: inactive; Giardia FBPA inh: inactive; Shiga toxin inh: 63.8; Pf growth 48h: inactive

Results for O=C1Nc2cc(C(=O)N3CCOCC3)ccc2S/C1=C\c1ccccc1 ?
Pf growth 96h: inactive; CHX counter: inactive; NS1 inh: inactive; Shiga toxin inh: inactive; Pf growth 48h: inconclusive

Results for CO/N=C(\C(=O)N[C@@H]1C(=O)N2C(C(=O)[O-])=C(C[n+]3cccc4c3CCC4)CS[C@H]12)c1csc(N)n1 ?
Pf growth 96h: inactive; Pf growth 48h: inactive

What do the screens show for `O=c1cc(-c2cccc(Cl)c2)oc2cccc(O)c12`?
Pf growth 96h: inconclusive; CHX counter: 26.7!; NS1 inh: inactive; Giardia FBPA inh: inactive; Shiga toxin inh: inactive; Pf growth 48h: inactive

What do the screens show for `Cc1ccc(C2N=C(N)Nc3nc(=O)c4ccccc4n32)cc1` (stereo not given)?
Pf growth 96h: 9.3µM; CHX counter: inactive; NS1 inh: inconclusive; Giardia FBPA inh: inactive; Shiga toxin inh: inactive; Pf growth 48h: inconclusive
